In ChEMBL document CHEMBL1201862, “PubChem BioAssay data set” (2004):
Screen size: about 220,000 compounds; about 2,400 (1.1%) were called active. Another 7% or so got no clear call; they are omitted. The rule behind the calls is not given here. The sample as a whole holds a higher share of actives than the screen did.

molecular target: Huntingtin (Homo sapiens) (UniProt P42858); assay: qHTS Multiplex Assay to Identify Dual Action Probes in a Cell Model of Huntington: Aggregate Formation (GFP). [Related pubchem assays: 1482, 1471 ]; assay type: functional
Sequence (P42858 whole entry): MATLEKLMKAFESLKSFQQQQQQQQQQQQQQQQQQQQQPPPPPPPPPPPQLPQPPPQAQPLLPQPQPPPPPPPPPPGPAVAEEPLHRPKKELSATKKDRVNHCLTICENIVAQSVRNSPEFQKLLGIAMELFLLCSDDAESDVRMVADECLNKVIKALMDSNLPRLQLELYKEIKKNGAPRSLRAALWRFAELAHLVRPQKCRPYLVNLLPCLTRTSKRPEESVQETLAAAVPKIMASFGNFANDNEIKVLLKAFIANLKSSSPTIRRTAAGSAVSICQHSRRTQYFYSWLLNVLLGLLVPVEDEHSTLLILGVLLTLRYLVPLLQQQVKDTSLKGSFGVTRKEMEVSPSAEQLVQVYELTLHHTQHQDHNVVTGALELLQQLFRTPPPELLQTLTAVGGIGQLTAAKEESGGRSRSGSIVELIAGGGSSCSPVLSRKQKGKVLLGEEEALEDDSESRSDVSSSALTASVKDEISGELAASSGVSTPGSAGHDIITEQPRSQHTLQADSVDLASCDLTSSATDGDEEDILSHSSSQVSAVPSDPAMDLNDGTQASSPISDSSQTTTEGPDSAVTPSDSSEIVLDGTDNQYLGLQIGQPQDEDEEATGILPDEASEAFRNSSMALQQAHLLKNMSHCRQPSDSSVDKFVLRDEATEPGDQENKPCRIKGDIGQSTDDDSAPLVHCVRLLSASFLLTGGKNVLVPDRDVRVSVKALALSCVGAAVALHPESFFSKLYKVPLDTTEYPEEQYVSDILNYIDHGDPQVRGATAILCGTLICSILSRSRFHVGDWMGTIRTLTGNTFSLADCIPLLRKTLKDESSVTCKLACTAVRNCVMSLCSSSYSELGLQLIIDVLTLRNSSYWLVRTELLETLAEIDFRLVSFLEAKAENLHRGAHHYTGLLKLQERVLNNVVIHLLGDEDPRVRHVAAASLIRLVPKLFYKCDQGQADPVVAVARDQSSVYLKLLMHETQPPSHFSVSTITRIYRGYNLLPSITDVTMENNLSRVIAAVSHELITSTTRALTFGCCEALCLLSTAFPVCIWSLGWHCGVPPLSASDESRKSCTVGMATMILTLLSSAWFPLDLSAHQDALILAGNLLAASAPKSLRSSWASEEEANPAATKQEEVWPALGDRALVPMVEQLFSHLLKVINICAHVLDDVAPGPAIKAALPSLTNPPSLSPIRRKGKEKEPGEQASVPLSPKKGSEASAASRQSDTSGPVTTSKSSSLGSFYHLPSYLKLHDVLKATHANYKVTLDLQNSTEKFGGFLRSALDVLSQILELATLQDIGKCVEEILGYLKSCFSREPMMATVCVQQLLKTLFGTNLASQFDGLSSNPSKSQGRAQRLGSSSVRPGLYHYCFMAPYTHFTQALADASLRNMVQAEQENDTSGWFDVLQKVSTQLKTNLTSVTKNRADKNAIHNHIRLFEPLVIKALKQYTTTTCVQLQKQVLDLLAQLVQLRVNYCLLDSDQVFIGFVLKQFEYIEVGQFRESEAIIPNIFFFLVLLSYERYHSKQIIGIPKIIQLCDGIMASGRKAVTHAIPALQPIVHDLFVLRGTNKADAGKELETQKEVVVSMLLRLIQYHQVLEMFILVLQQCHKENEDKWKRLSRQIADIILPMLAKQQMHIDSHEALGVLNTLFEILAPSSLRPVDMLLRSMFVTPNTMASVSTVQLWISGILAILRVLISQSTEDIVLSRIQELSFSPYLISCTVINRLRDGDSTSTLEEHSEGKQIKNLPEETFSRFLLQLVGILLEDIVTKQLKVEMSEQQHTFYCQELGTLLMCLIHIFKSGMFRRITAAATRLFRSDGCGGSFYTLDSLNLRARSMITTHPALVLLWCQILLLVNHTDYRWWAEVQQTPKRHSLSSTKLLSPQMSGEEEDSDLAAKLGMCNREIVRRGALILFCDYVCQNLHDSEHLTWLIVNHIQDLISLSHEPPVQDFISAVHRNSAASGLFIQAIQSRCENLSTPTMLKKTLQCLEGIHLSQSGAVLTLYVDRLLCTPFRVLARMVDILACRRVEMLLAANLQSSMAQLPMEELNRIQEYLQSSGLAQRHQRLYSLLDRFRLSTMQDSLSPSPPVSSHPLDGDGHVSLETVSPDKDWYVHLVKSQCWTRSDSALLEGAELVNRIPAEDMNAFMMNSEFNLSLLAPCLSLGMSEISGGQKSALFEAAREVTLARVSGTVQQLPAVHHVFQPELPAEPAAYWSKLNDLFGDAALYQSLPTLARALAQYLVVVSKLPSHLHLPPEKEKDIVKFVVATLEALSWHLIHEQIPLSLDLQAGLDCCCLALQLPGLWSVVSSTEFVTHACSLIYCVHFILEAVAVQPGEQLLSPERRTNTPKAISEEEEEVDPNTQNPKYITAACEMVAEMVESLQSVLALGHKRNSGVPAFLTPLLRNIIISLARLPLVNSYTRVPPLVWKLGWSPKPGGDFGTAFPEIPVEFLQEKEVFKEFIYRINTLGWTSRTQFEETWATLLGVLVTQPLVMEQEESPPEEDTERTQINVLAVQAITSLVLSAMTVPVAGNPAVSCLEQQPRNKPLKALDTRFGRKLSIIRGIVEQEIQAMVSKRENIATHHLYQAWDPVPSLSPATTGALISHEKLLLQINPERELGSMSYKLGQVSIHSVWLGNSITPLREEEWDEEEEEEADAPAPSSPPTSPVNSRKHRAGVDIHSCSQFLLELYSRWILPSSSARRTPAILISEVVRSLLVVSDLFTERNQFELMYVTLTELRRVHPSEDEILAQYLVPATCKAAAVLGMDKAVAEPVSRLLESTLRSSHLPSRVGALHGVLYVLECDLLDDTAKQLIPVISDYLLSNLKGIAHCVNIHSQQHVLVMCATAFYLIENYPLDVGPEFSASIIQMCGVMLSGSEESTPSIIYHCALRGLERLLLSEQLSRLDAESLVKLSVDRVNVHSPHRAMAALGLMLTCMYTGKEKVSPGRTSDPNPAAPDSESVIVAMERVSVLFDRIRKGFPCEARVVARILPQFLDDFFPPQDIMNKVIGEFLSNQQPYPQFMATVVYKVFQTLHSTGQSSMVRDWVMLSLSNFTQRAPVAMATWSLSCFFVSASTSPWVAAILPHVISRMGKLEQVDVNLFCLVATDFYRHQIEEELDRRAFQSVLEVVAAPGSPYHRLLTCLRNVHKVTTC

Potency, active:
CN(C)CCN(C(=O)c1ccc(S(=O)(=O)N(C)C)cc1)c1nc2cc3c(cc2s1)OCCO3 141 µM, CCOC(=O)c1ccc(N2CN(CCc3ccccc3)CN=C2S)cc1 112 µM, CCOC(=O)c1c(NC(=O)C2=C(C)N=C(S)NC2c2ccc(F)cc2)sc(C)c1C (stereo not drawn) 112 µM, CCOC(=O)Cn1c(-c2ccccn2)nc2ccccc21 224 µM, CCOc1ccc(S(=O)(=O)n2ccc(C)n2)c2ccccc12 56.2 µM, O=C(c1nc2nc(-c3ccccc3)cc(C(F)(F)F)n2n1)N1CCOCC1 112 µM, O=C1C2C3C=CC(C3)C2C(=O)N1CCCO (stereo not drawn) 89.1 µM, Cc1nnc2sc(SCc3ccc(Cl)cc3)nn2c1=O 891 µM
